Compound activity deposited in PubChem by National Center for Advancing Translational Sciences (NCATS).
IL1B secr inh: inflammasome signaling inhibition, IL-1 beta readout; THP-1 LPS/ATP IL-1B secretion, AlphaLISA, 16 h; hits give low values; 360,000 compounds, 4.7% hits; AID 743279; activity change, % at 57.5 µM; in the data active = activity change below about -50%; inconclusive = mostly about -30% to -49%
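Secreted IL-1B measured by AlphaLISA bead assay after 16 h compound exposure of THP-1 cells; compounds (final up to 57.5 uM) added 1 h before LPS (250 ng/mL) and ATP (1.25 mM) stimulation; lower signal means less secretion.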
DT40 TDP1 no CPT: qHTS for Inhibitors of human tyrosyl-DNA phosphodiesterase 1 (TDP1): qHTS in cells in absence of CPT | 420,000 compounds, 15% hits | Potency, µM (doses to about 46.2 µM), for the others: at the top dose activity change, negative = growth inhibition, actives largely listed as inhibitors | DT40 Tdp1-/- hTDP1 cells, no CPT, ATP luminescence, 48 h; note: potency is the fitted concentration of half-maximal effect; nearly all actives have a fitted effect of over 55% in size
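Chicken DT40 Tdp1-/- cells stably complemented with human TDP1 were seeded at 400 cells/well with DMSO in place of 20 nM camptothecin. After compound pinning, cells grew at least 48 hr at 37 °C; viability read by CellTiter-Glo luminescence.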
HT1080 IDH1KD tx: kills HT-1080 cells with IDH1 knockdown; HT-1080 IDH1 knockdown viability, ATP luminescence, 48 h; Potency, µM (top dose mostly 46.1 µM), inactives show at the highest dose activity, negative = toxicity, usual class: cytotoxic; 360,000 compounds, 2% hits; AID 686971;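 note: potency is the fitted concentration of half-maximal effect; 0% = DMSO wells and -100% = cell-free medium wells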
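Viability of IDH1-knockdown HT-1080 fibrosarcoma cells was assessed by CellTiter-Glo after 48 h at 37 °C with titrated compound; concentration-effect curves were classified by fit quality and response size.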
HT1080-NT tox: kills 2HG-producing HT-1080-NT fibrosarcoma cells | Potency, µM (series often up to 46.1 µM), for the others: at the highest dose activity, negative = less viability, most hits filed as cytotoxic | 360,000 compounds, 1.6% hits | AID 686970 | HT-1080-NT fibrosarcoma viability, CellTiter-Glo ATP luminescence, 48 h;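 note: NT is the 2HG producing partner of a matched IDH1 knockdown line; potency is the fitted concentration of half-maximal effect; 0% = DMSO-treated cells and -100% = media-only wells without cells; nearly all actives have a fitted effect of over 55% in size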
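Fibrosarcoma NT cells, 750 per well in 5% FBS RPMI, were exposed to compound for 48 hours. Viability: CellTiter-Glo luminescence.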
TDP1 cell CPT: growth inhibition of DT40 Tdp1-/-;hTDP1 cells with camptothecin (screen for TDP1 inhibitors); 420,000 compounds, 12% hits; Potency, µM (series often up to 46.2 µM), without a hit: top-dose activity change, negative = growth inhibition, usual class: inhibitors; chicken DT40 Tdp1-/-;hTDP1 cells + 20 nM CPT, ATP luminescence, 48 h; note: potency is the fitted concentration of half-maximal effect; nearly all actives have a fitted effect of over 55% in size
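Cell growth measured by CellTiter-Glo luminescence after a minimum 48 h, 37 C compound exposure with 20 nM CPT in Tdp1-knockout DT40 cells stably expressing hTDP1, seeded 400/well; qHTS titration format.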
* marks the source's active call; other numbers are inactive results; i = inactive; ? = inconclusive; / = not tested or not shown; [ ] = another dose, or the depositor's remark. Most compounds without a hit are left out; they make up all but 19% or so of the library. Unless noted, calls come from the whole dose curve; as a rule, active = well fitted curve in the direction sought with a large enough effect; inconclusive = small, poorly fitted or top-dose-only effect, or another doubt; inactive = no such curve, though single readings can be large; an effect the other way counts as inactive or inconclusive. Unless noted, % is set by controls: 0 for no effect and ±100 for the full control effect.

SMILES	IL1B secr inh	DT40 TDP1 no CPT	HT1080 IDH1KD tx	HT1080-NT tox	TDP1 cell CPT
COCCNC(=O)CSc1nc(-c2ccc(C)cc2)nc2c1c(=O)n(C)c(=O)n2C	/	-2.4%	/	/	-14.8%
Cc1ccccc1NC1=C(Cl)C(=O)OC1OC(=O)c1ccccc1C (stereo not drawn)	-83.2*	?	?	-18.1%	?
Cc1ccc(Nc2nc(N)c([N+](=O)[O-])c(N3CCCC(C)C3)n2)cc1C (stereo not drawn)	-98.0*	?	1.4%	18.9%	?
CC(C)CN(C(=O)COC(=O)CCc1nc2ccccc2s1)c1c(N)n(Cc2ccccc2)c(=O)[nH]c1=O	-7.3	?	7.6%	4.8%	16.4µM*
CCN(CC)CCOC(=O)c1ccc(NC(=O)c2nn(-c3ccc(C)cc3)c(=O)c3c2c2ccccc2n3C)cc1	/	0.581µM*	/	/	1.16µM*
O=C(Nc1ccc(O)cc1)c1c(O)c2c([nH]c1=O)CCCC2	-8.9	-29.6%	9.6%	22.7%	-0.8%
Cc1cccc(OCC(=O)Nc2nc3ccc([N+](=O)[O-])cc3s2)c1C	-9.2	?	7.2%	13.2%	25.9µM*
COc1ccc(NC(=O)CSC2=Nc3ccccc3C3=NC(CC(=O)NCc4ccc5c(c4)OCO5)C(=O)N23)cc1 (stereo not drawn)	/	-7.7%	/	/	-23.2%
CC(=O)NC(CC(=O)Oc1ccc(C)cc1Br)c1ccccc1 (stereo not drawn)	-5.5	7.7%	9.4%	8.6%	16.9%
COc1ccc(C2=C(C(C)=O)Sc3nnc(-c4ccccc4)n3N2C(C)=O)cc1	/	-5.1%	/	/	?
O=c1cc(CSc2ccccc2)[nH]c2ccc(F)cc12	/	16.4µM*	/	/	11.6µM*
Oc1cccc2ccc(/C=C/c3c(F)cccc3Cl)nc12	16.6	?	?	-11.4%	?
C=CCn1c(SCC(=O)c2cccs2)nc2sc(CC)cc2c1=O	9.1	16.4µM*	?	-5.7%	14.6µM*
CCOC(=O)C1=C(COC(=O)c2cc(S(=O)(=O)N(C)C)ccc2C)NC(=O)NC1C (stereo not drawn)	0.0	?	-1.1%	-3.3%	-19.3%
CCc1ccc(C(=O)c2cn(CC(=O)Nc3ccc4c(c3)OCO4)c3cc(OC)c(OC)cc3c2=O)cc1	/	-7.1%	/	/	0.4%
Cc1ccccc1C(=O)Nc1nc(-c2ccc(Br)cc2)ns1	/	20.6µM*	/	/	16.4µM*
COC(=O)C[C@H]1c2cc(C(F)(F)F)ccc2S(=O)(=O)N1C1CCCC1	-2.4	?	-1.3%	-1.5%	23.1µM*
C#Cc1cccc(C(=O)NCc2nc(-c3ccccc3NC(=O)C3CCCO3)oc2C)c1 (stereo not drawn)	/	-7.7%	/	/	3.1%[9.04 µM]
O=C(NCC1Cc2cc(F)cc(-c3cnccn3)c2O1)c1cccc(-c2ccccc2F)c1 (stereo not drawn)	/	23.1µM*	/	/	11.6µM*
CCc1ccc(-c2cc3c(=O)n(CC(=O)N4CCCCCC4)nc(C)n3n2)cc1	20.2	10.2%	7.1%	6.6%	-29.3%
Cc1cc(C)c(C)c(S(=O)(=O)N2CCC(C(=O)NCC(c3ccccc3)N(C)C)CC2)c1C (stereo not drawn)	?	?	18.4µM*	?	-1.4%
CC(C)(C)Cc1cc(N)on1	1.7	-3.9%	7.7%	-0.4%	-8.9%
CCCCN(C)CCNC(=O)C1CCN(c2nc3ccc(CC)cc3s2)CC1	/	23.1µM*	/	/	20.6µM*
COC(C[C@H]1O[C@H]1[C@H](O)[C@@H](C)OCc1ccccc1)OC	18.7	-7.0%	-1.8%	8.9%	7.7%
CCOC(=O)C[n+]1c(C)csc1C	0.1	2.5%	8.5%	13.5%	0.3%
SMILES	IL1B secr inh	DT40 TDP1 no CPT	HT1080 IDH1KD tx	HT1080-NT tox	TDP1 cell CPT
CCCc1nnc(NC(=O)CCC(=O)N2CCN(Cc3ccc(F)cc3)CC2)s1	0.0	-2.8%	15.7%	11.7%	-29.1%
CSc1sc(-c2ccnc(=S)[nH]2)c(-c2ccccc2)c1C#N	28.7	0.6%	1.5%	0.0%	22.3%
Cc1cc(C(F)(F)F)n(-c2nc(C(=O)N/N=C/c3ccc(F)cc3)cs2)n1	-24.7	?	-4.3%	-16.2%	16.4µM*
COc1ccc(OC)c(CC(=O)N2CCc3cc(OC)c(OC)cc3C2)c1	-2.1	?	-3.4%	0.0%	0.13µM*
O=C(O)c1cccc(Nc2c3ccccc3nc3ccccc23)c1	-13.6	?	-0.6%	5.2%	?
COc1cccc(NC(=O)CCN2C(=O)c3ccccc3Sc3ncccc32)c1	13.4	6.9%	3.6%	0.1%	-18.8%
O=C(Nc1ccc(N2CCOCC2)cc1N1CCOCC1)c1ccc([N+](=O)[O-])cc1Cl	i	-5.0%	0.1%	-1.2%	-21.4%
CCNC(=O)C1(C)CCN1CCC(=O)c1ccc(Br)cc1 (stereo not drawn)	0.0	16.4µM*	4.7%	13.7%	20.6µM*
Nc1c(Cl)cc(C2=NCCn3nc4cc(C(F)(F)F)ccc4c32)cc1Cl	?	20.6µM*	-18.1%	-17.4%	20.6µM*
NN=C1c2ccccc2-c2ccc(N)cc21	-0.5	?	-2.2%	-1.3%	?
COc1ccccc1[C@@]1(C)ON(c2ccccc2C(F)(F)F)C1=O	-94.3*	?	-20.2%	-21.9%	?
O=C(Nc1ccc(F)cc1)N1CCCN(c2ccc(C(F)(F)F)cn2)CC1	-14.4	?	?	-16.8%	?
Cc1ccccc1SCC(=O)N1CCN(c2ccc(C(F)(F)F)cn2)CC1	-92.0*	23.1µM*	-11.9%	-13.3%	?
CC(C)(C)c1ccc(OCC(O)CNC(=O)c2ccccc2C(=O)O)cc1 (stereo not drawn)	23.8	?	2.2%	-16.4%	-24.7%
Cc1cccc(OCC(=O)Nc2cccc(C(=O)OCc3cc(=O)n4nc(C(C)C)sc4n3)c2)c1	/	11.6µM*	/	/	?
O=C1c2ccccc2C(=O)N1c1ncc(Cc2ccc(Cl)cc2)s1	15.1	?	-4.9%	7.2%	18.4µM*
Cc1cccc(-c2cnc(C)nc2C2CCCN(C(=O)c3cccc(Cn4cccn4)c3)C2)c1 (stereo not drawn)	/	?	/	/	3.26µM*
CCC(C(=O)Nc1cc(OC)ccc1OC)n1nc(-c2ccccc2)c2c(c1=O)CCCC2 (stereo not drawn)	/	18.4µM*	/	/	16.4µM*
O=C(C=P(c1ccccc1)(c1ccccc1)c1ccccc1)c1ccccc1-c1ccccc1C(=O)C=P(c1ccccc1)(c1ccccc1)c1ccccc1	?	0.581µM*	7.31µM*	13µM*	0.731µM*
COc1ccc2cc(C)c3nnc(SCC(=O)Nc4nc(-c5ccccc5)cs4)n3c2c1	34.9	4.61µM*	-4.6%	-10.0%	?
Cn1ncc(Cl)c1C(=O)NCc1ccc(Cl)cc1	25.6	8.2µM*	-5.5%	-1.2%	?
